Only some compounds are listed: those with a hit (about 4% of all), similar ones and a draw of the others.
GDH-TPI counter = GDH-TPI coupled enzyme inhibition counter-screen | GDH-TPI coupled enzyme counterscreen, NADH absorbance | inhibition, % at 4.8 µM | actives 1.2% (n = 360,000) | AID 588335; in the data active = inhibition above about 30%;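 also: 0% = DMSO wells and 100% = wells lacking the enzyme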
RecA splice inh = inhibitors of M. tuberculosis RecA intein splicing; P9WHJ3; cell-free RecA intein splicing, fluorescence; inhibition, % (test concentration not listed); actives 0.75% (n = 290,000); in the data active = inhibition above about 30%;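 also: 0% = vehicle wells and 100% = reference inhibitor control wells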
Mtb UGM inh = blocks M. tuberculosis UGM enzyme; inhibition, % at 10 µM; P9WIQ1; purified UGM, fluorescence polarization probe displacement; actives 0.06% (n = 320,000); AID 504406; in the data active = inhibition above about 10%, passing the limit was not always enough
Mtb bLac sens = beta-lactam sensitization of Mtb H37Rv. actives 0.27% (n = 330,000). inhibition, % at 25 µM. AID 434955. M. tuberculosis H37Rv growth with meropenem, percent inhibition; call rule not given here;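 also: growth measured after seven days incubation then overnight dye step; 0% = bacteria only wells and 100% = bacteria with antibiotic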
Rv3671c inh = Rv3671c (M. tuberculosis) protease inhibition | actives 0.048% (n = 320,000) | inhibition, % at 5.96 µM; in the data active = inhibition above about 38%;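 also: extracellular domain of Rv3671c used as enzyme; 0% = enzyme with DMSO and 100% = no enzyme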
Target sequence (P9WHR9 whole entry, looked up, the tested form may be a part): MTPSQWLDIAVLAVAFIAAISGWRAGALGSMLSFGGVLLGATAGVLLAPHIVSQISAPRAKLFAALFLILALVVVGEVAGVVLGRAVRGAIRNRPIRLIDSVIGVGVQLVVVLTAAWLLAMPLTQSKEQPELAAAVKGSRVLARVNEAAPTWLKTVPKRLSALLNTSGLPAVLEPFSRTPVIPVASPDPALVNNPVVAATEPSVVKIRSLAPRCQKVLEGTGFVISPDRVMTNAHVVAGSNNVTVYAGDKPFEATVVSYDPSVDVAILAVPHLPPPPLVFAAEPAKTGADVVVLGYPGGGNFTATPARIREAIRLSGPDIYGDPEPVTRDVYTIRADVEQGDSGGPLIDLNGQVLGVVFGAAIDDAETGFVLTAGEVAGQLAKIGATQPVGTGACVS
Mtb FBA inh = inhibitors of M. tuberculosis fructose-bisphosphate aldolase | purified M. tuberculosis FBA, fluorescence read-out | actives 2.3% (n = 360,000) | inhibition, % at 1 µM | AID 588726 | P9WQA3; in the data active = inhibition above about 27%;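 also: 0% = vehicle and 100% = reference inhibitor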
Numbers without * were called inactive; nt = no result shown; + = active, no number.

SMILES | GDH-TPI counter | RecA splice inh | Mtb UGM inh | Mtb bLac sens | Rv3671c inh | Mtb FBA inh
CSc1nnc(-c2cccn(Cc3ccccc3)c2=O)o1 | 4 | 1 | -4 | 0 | -6 | 131*
COc1ccc(Cl)cc1NC(=O)CCn1cnc2ccccc2c1=O | -4 | 2 | 1 | -1 | 3 | 49*
Cc1nc(-c2cccs2)sc1C(=O)O | 24 | -9 | -1 | 4 | -8 | 24
CCCCc1cc(=O)oc2cc(C)cc(OC(C)C(=O)O)c12 (stereo not drawn) | 12 | -1 | 0 | 3 | 7 | 134*
COc1ccc(C2CC(=O)C3=C(C2)Nc2ccccc2N(C(=O)CCC(=O)O)C3c2ccc(F)cc2)cc1 (stereo not drawn) | 50* | 1 | -1 | -7 | -7 | 19
c1coc(C2=NC(c3ccco3)C(c3ccco3)N2)c1 (stereo not drawn) | 1 | nt | nt | nt | nt | 49*
CCOc1cccc(C(=O)Nc2nnc(-c3ccco3)s2)c1 | 37* | nt | -4 | -9 | -13 | 12
Nc1nc(N)c2[nH]c(-c3ccccc3)nc2n1 | 11 | -2 | 2 | -7 | nt | +
CCCCCCOC(=O)c1ccccc1NC(=O)/C=C/C(=O)O | 8 | 67* | 3 | 2 | 5 | 6
COc1ccc(NC(=O)CN2CCN(c3ccccn3)CC2)cc1Cl | -3 | 0 | 2 | -7 | 0 | +
Cc1nc(NS(=O)(=O)c2ccccc2)sc1C(=O)N/N=C/c1ccccc1 | 47* | 1 | 2 | 18 | 0 | 4
O=C(NCc1ccco1)/C(=C/C=C\c1ccccc1)NC(=O)c1ccc(Br)o1 | 35* | 4 | -1 | 7 | -5 | -9
CCOC(=O)N1CCN(Cc2nc3cc(NC(=O)CC)ccc3n2C)CC1 | 2 | 0 | 1 | 2 | 2 | 6
COc1cc(C2Nc3ccc4ccccc4c3C3=C2C(=O)CC(C)(C)C3)ccc1OCC(=O)O (stereo not drawn) | 2 | -152 | 3 | 1 | -4 | 121*
COc1ccc(NC(=O)Nc2cccc3c2O[C@H](CN(C)C(=O)Nc2ccc(OC)cc2)[C@@H](C)CN([C@H](C)CO)C3=O)cc1 | 5 | nt | -3 | 0 | 2 | -1
CCOCCCNC(=O)c1ccc2c(c1)ncn2-c1cccc(C)c1 | -4 | 0 | 3 | -4 | 6 | 1
CCOC(=O)Cc1nnc(NC(=O)COc2ccc(F)cc2)s1 | 2 | -1 | -1 | 0 | -8 | 4
C/C(=C\C=C\c1ccccc1)C(=O)c1c(C)cc(C)[nH]c1=O | 47* | -4 | 3 | 0 | 1 | -2
O=C(Nc1ccsn1)c1ccc(Cl)cc1Cl | 6 | 0 | 0 | -4 | -7 | 0
OCCNC(=S)Nc1ccc2nsnc2c1 | 4 | 46* | -1 | -3 | -73 | 3
CCN(CC)CCCNC(=O)C1c2ccccc2Oc2ccccc21 | 3 | -2 | 1 | -10 | 6 | 2
COc1ccc(-c2oc3ccc(-c4ccc5c(c4)OCO5)cc3c2C#CC2(O)CCCCC2)cc1 | 54* | -1 | 3 | 23 | -46 | 45*
CC(=O)c1sc(=S)n(Cc2ccccc2)c1C | 25 | -3 | 1 | 1 | nt | -1
Cc1c(N=Cc2nc3ccccc3n2C)c(=O)n(-c2ccccc2)n1C | 43* | -6 | -1 | -2 | 5 | 0
CCc1ccc(CN(C)C(=O)c2cc(=O)c3ccccc3o2)cc1 | -16 | nt | 4 | 1 | -4 | -2
SMILES | GDH-TPI counter | RecA splice inh | Mtb UGM inh | Mtb bLac sens | Rv3671c inh | Mtb FBA inh
CCCOc1ccc(F)cc1-c1cc(C(=O)NCc2cc(OC)cc(OC)c2)[nH]n1 | 2 | nt | nt | nt | nt | -3
COc1ccc(-c2oc3ccc(-c4cc(OC)c(OC)c(OC)c4)cc3c2C(=O)c2ccc(OC)nc2)cc1 | 14 | 2 | 0 | -4 | -13 | 0
CCn1cc(/C=C(\NC(=O)c2ccccc2F)C(=O)N2CCCC2)c2ccccc21 | 32* | 1 | 0 | 4 | -3 | -6
CN(C)c1ccc(C(=O)Nc2nnc(-c3ccc(Cl)cc3)o2)cc1 | 35* | -5 | 0 | 92 | 16 | 5
Fc1ccccc1CNc1nc(NCC2CC2)nc2ccsc12 | 13 | nt | nt | nt | nt | -1
CSCCC(NC(=O)c1ccccc1)C(=O)OCC(=O)NCc1ccco1 (stereo not drawn) | -7 | nt | 2 | -3 | -1 | 0
Cc1noc(C)c1CSCC(=O)Oc1ccc(N(C)S(=O)(=O)c2ccc(Cl)cc2)cc1 | 3 | 40* | -1 | 0 | -4 | -1
Cc1ccc(NC(=O)C2(C)CCCN(C(C)C)C2)cc1C (stereo not drawn) | 12 | nt | nt | nt | nt | 6
COc1ccccc1N1CCN(C(=O)c2cccc(C(=O)N3CCN(c4ccccc4OC)CC3)c2)CC1 | 4 | nt | 1 | -10 | 0 | 1

Compound activity as filed in PubChem BioAssay.
